Vif-APOBEC3F blk: qHTS for Inhibitors of Vif-A3F Interactions: qHTS. HeLa A3F-eYFP + Vif (tagged APOBEC3F with the HIV-1 protein that degrades it), YFP fluorescence increase. Potency, µM (highest dose often 46.1 µM), for inactives: at the highest dose activity, negative = active. 390,000 tested, 0.2% active; further: % of control where 0% means no effect; nearly all actives have a fitted effect of over 65% in size
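HeLa cells stably expressing Vif plus C-terminally eYFP-tagged A3F were seeded, incubated overnight at 37 deg C, dosed with compound, incubated overnight again at 37 deg C. Yellow fluorescence (Ex 488/Em 500-530) reported blocked Vif-mediated A3F-eYFP degradation.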
Epigenetic derep: Quantitative High-Throughput Screen for Regulators of Epigenetic Control; 280,000 tested, 0.2% active; AID 1865, 2009; Potency, µM (series often up to 53.9 µM), inactives show top-dose GFP activation, most hits filed as activators; murine LDR cells, GFP reporter derepression, 30 h; further: % of control where 0% means no effect; nearly all actives have a fitted effect of over 60% in size
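In this reporter-derepression format, murine cells bearing a silenced integrated CMV-GFP locus incubate with test compound (30 h, 37 C), then are washed and imaged; fluorescent objects of 20–120 um count as induced cells.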
PINK1 modulator: A Quantitative High throughput Screen to Identify Chemical Modulators of PINK1 Expression | AID 624263, 2012 | 410,000 tested, 0.2% active | Potency, µM (series often up to 76.6 µM), without a hit: top-dose activation (PINK1 increase), most hits filed as activators | PINK1 immunofluorescence, high-content cytometry, 24 h; active means well fitted activation curve with a large enough effect; inconclusive means small, poorly fitted or top-dose-only effect; cell line not stated here; further: % of control where 0% means no effect; nearly all actives have a fitted effect of over 65% in size
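Stable cell line, 250 cells/well, 12 h attachment; compounds pinned at 5 concentrations, 24 h; CCCP control. Fixed with nuclear dye, primary antibodies 12 h at 10 degrees C, secondary plus cell stain; laser-scanning cytometer read.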
Vif-APOBEC3G blk: qHTS for Inhibitors of Vif-A3G Interactions: qHTS; Potency, µM (titrated, usually from 46.1 µM), without a hit: at the top dose activity, negative = active, usual class: inhibitors; 410,000 tested, 0.076% active; HeLa A3G-eYFP + Vif (tagged APOBEC3G with the HIV-1 protein that degrades it), YFP fluorescence, overnight; further: on the % scale 0 is the no-effect control and ±100 the full control effect; nearly all actives have a fitted effect of over 60% in size
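HeLa cells stably expressing Vif and C-terminally eYFP-tagged A3G, seeded overnight at 37 deg C, then exposed to compound by pintool overnight at 37 deg C. Rise in yellow fluorescence (Ex 488/Em 500-530, Acumen) marks blocked Vif-driven A3G degradation.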
GLS inh: qHTS for Inhibitors of Glutaminase (GLS); Glutaminase kidney isoform, mitochondrial (Homo sapiens), O94925; GLS enzymatic activity, qHTS titration; Potency, µM (titrated, usually from 45.5 µM), without a hit: at the highest dose activity change, negative = inhibition, usual class: inhibitors; 410,000 tested, 0.21% active; AID 624170, 2012; further: on the % scale 0 is the no-effect control and ±100 the full control effect
Target sequence (O94925 whole entry, looked up, canonical isoform): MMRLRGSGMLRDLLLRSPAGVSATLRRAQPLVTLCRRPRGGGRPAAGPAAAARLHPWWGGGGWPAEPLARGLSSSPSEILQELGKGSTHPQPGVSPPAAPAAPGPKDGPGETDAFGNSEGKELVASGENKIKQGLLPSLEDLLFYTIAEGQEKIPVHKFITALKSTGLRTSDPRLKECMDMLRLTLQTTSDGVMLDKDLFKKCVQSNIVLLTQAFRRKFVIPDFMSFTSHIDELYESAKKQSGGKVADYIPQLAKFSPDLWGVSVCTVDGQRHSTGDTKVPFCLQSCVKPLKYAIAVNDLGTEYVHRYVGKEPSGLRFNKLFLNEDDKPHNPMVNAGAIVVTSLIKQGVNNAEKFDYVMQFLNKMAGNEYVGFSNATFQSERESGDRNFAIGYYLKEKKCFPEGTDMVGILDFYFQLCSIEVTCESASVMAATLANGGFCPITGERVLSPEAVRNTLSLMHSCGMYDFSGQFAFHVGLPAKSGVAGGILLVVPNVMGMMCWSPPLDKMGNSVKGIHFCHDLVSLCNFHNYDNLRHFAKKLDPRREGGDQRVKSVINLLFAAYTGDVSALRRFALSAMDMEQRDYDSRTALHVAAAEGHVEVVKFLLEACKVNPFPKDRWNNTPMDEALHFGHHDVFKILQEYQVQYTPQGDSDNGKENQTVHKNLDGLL
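Two-point fluorescence kinetic (t0, 30 min RT) for hKGA; glutamate detected via glutamate oxidase–HRP–Amplex Red. Substrate: 1 mM L-glutamine solution; buffer 45 mM KH2PO4, pH 8.2.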
* marks the source's active call; other numbers are inactive results; ? = inconclusive; nt = not tested or not shown; [ ] = dose if it differs, or a comment. Only some compounds are listed: those with a hit (about 0.7% of all), similar ones and a draw of the others. Unless noted, the call rests on the fitted dose curve; in most records, active means well fitted curve in the direction sought with a large enough effect; inconclusive means small, poorly fitted or top-dose-only effect, or another doubt; inactive means no such curve, though single readings can be large; an effect the other way counts as inactive or inconclusive. Potency means the concentration at half of the fitted maximal effect.

SMILES | Vif-APOBEC3F blk | Epigenetic derep | PINK1 modulator | Vif-APOBEC3G blk | GLS inh
CCCN1C(=O)S/C(=C\c2ccc(N3CCOCC3)o2)C1=O | ? | 11µM* | 9% | ? | -21%
COCCN1CCN(C(=O)c2cnn(-c3nccc(-c4ccccc4OC)n3)c2-c2ccco2)CC1 | nt | nt | 0% | nt | nt
COc1cc2nc3c(c([Si](C)(C)C(C)(C)C)c2cc1OC)Cn1c-3cccc1=O | nt | 7.9µM* | nt | nt | nt
C/C(=N\NC(=O)CCc1ccccc1)C1C(=O)c2ccccc2C1=O | ? | 2% | 0% | -1% | -8%
Cc1ccc(NC(=O)c2ccccc2NS(=O)(=O)c2ccc(F)cc2)cc1S(=O)(=O)N1CCCCC1 | 3% | -2% | 11µM* | -6% | -5%
CC1CCN(c2ccc3c(c2)S(=O)(=O)c2cccc(C(=O)NC[C@@H]4CCCO4)c2C3=O)CC1 | -15% | nt | 0% | -29% | 2%
Cc1cc(/C=C2\SC(=S)N(Cc3ccco3)C2=O)c(C)n1-c1cccnc1 | 11µM* | 22µM* | ? | 5.6µM* | 2%
COc1ccc(Br)cc1/C=N/N1C(=O)CSC1=S | ? | nt | -2% | 2% | 20µM*
Cc1ccc(C2=NN(S(=O)(=O)c3ccccc3)C(c3ccccc3O)C2)cc1 (stereo not drawn) | 25µM* | ? | 0% | 8% | -3%
CC[C@H]1OC(=O)C[C@@H](O)[C@H](C)[C@@H](O[C@@H]2O[C@H](C)C[C@H](N(C)C)[C@@H]2O)[C@@H](CC=O)C[C@@H](C)C(=O)/C=C\[C@]2(C)O[C@H]2[C@@H]1C | nt | nt | nt | nt | 2%
Cn1c(=O)c(NC2CCCCC2)c2c3c(cccc31)C(=O)c1ccccc1-2 | -57% | 0.13µM* | 15% | ? | 2%
COCCN=c1scc(-c2ccco2)n1/N=C/c1ccc(O)c(O)c1O | ? | 0% | 8% | -11% | 0%
Cc1ccc(O)c(NC(=O)c2ccc(Br)c(S(=O)(=O)N3CCCCC3)c2)c1 | 3% | -3% | 40µM* | 0% | 20%
CCCCOc1ccc(C2C3CN(C(=O)OCC)CC=C3C(C#N)=C(N)C2(C#N)C#N)cc1OC (stereo not drawn) | -17% | -1% | 20%[38.3 µM] | -12% | 4%
Nc1ccc(C(=O)O)c(O)c1 | -3% | 2% | 2% | -2% | 20%
CCc1ccc(C2c3c(-c4ccccc4)n[nH]c3C(=O)N2c2ccc(C(=O)O)cc2)cc1 (stereo not drawn) | -10% | 0% | 0% | 2% | 16µM*
Cc1[nH]n(-c2ccccc2)c(=O)c1C=Nc1ccc2[nH]c(=O)[nH]c2c1 | 3% | ? | 35µM* | 0% | 12%
O=CNc1ccc2c3c(cccc13)-c1ccccc1-2 | ? | nt | 3% | 13µM* | -8%
COc1ccc(S(=O)(=O)N2CCC(c3nc4ccccc4s3)CC2)cc1OC | 0% | -1% | 3% | 5% | 12%
CCCCCCSc1cccc(-c2nc3cc(C)ccn3c2NCc2ccccc2)c1 | ? | nt | ? | -2% | 10%
CCOc1ccc2[nH]c3c(=O)n(CCc4ccc(OC)cc4)cnc3c2c1 | 4% | 25µM* | 8% | 2% | 4%
C[C@H](NC(=O)OC(C)(C)C)c1nnc(SCc2c(F)cccc2Cl)o1 | 4% | -2% | 0% | 2% | -14%
Cc1[nH]c2ccccc2c1/C=N/NC(=O)c1cccc([N+](=O)[O-])c1 | 3% | -4% | 4% | -4% | -9%
Cc1ncc2c(c1CNC(=O)CN1CCCC1)CCN(C(=O)c1ccc(F)cc1F)C2 | nt | nt | -1% | nt | nt
CN(C)c1ccc2nc3c(=O)[nH]c(=O)nc-3n(CC(O)C(O)C(O)CO)c2c1 (stereo not drawn) | 8.9µM* | nt | 3% | 2% | -12%
CC(C)C[C@@H](CNCC(=O)[C@H](Cc1c[nH]c2ccccc12)NC(=O)c1[nH]cnc1C(=O)N[C@@H](C)CN)NC(=O)c1nc[nH]c1C(=O)N[C@@H](C)C(=O)O | 9% | nt | 0% | 1% | 1%
